# Values joined by “and” are separate entries in the source; they are usually repeats but may differ in a detail not shown here. Identical values can stand only once. Counter-ions that a name gives are not always drawn. Active and inactive are the calls of the source.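 How the source made its calls, unless noted: active means at least 20% inhibition of 6-phosphogluconate dehydrogenase activity; inactive means the rest.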 Where a SMILES comes first, the peptide text is derived from it. The star is where a group is joined. Tfa = O=C(C(F)(F)F)*
# Tested on: not listed separately
# Experiment: fluorescence interference in NS3h assay format, artefact control for HCV NS3 helicase inhibitor project, biochemical, NIH Clinical Collection (AID 743272; call rule not given here;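 further: HCV NS3 helicase with a Cy5 labelled single stranded DNA probe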)
# Conditions: fluorescence interference counterscreen, hits give low values
row,SMILES,fluorescence ratio
1,CNCCC(Oc1ccc(C(F)(F)F)cc1)c1ccccc1 (stereo not given),1.03 (inactive)
2,COc1ccc(/C=C/C(=O)Nc2ccccc2C(=O)O)cc1OC,0.99 (inactive)
3,COC(=O)[C@H](c1ccccc1Cl)N1CCc2sccc2C1,1 (inactive)
4,CC(C)NCC(O)COc1cccc2ccccc12 (stereo not given),0.93 (inactive)
5,O=[N+]([O-])c1cccc2cn[nH]c12,0.97 (inactive)
6,CS(=O)(=O)c1ccc(C2=C(c3ccccc3)C(=O)OC2)cc1,0.97 (inactive)
7,Cc1occc(=O)c1O,0.97 (inactive)
8,CN(C)c1nc(N(C)C)nc(N(C)C)n1,0.99 (inactive)
9,COc1ccc(-c2cc(=O)c3c(OC)c(OC)c(OC)c(OC)c3o2)cc1OC,0.96 (inactive)
10,C[N+]1(C)CCCC(OC(=O)C(O)(c2ccccc2)c2ccccc2)C1 (stereo not given),0.96 (inactive)
11,CC1=C(/C=C/C(C)=C/C=C/C(C)=C\C(=O)O)C(C)(C)CCC1,0.99 (inactive)
12,CCc1ccc(CCOc2ccc(CC3SC(=O)NC3=O)cc2)nc1 (stereo not given),0.9 (inactive)
13,CC(C(=O)O)c1ccc(-c2ccccc2)c(F)c1 (stereo not given),0.9 (inactive) and 0.98 (inactive)
14,CC[C@H]1OC(=O)[C@H](C)[C@@H](O[C@H]2C[C@@](C)(OC)[C@@H](O)[C@H](C)O2)[C@H](C)[C@@H](O[C@@H]2O[C@H](C)C[C@H](N(C)C)[C@H]2O)[C@](C)(OC)C[C@@H](C)C(=O)[C@H](C)[C@@H](O)[C@]1(C)O,0.99 (inactive)
15,C[C@H]1COc2c(N3CCN(C)CC3)c(F)cc3c(=O)c(C(=O)O)cn1c23,1 (inactive)
16,CC(C)NCC(O)COc1ccc(CC(N)=O)cc1 (stereo not given),0.98 (inactive)
17,Cc1cccc(C)c1NC(=O)C1CCCCN1C (stereo not given),0.95 (inactive)
18,CCCCC(=O)N(Cc1ccc(-c2ccccc2-c2nn[nH]n2)cc1)[C@H](C(=O)O)C(C)C,1.05 (inactive)
19,Nc1ncnc2c1ncn2[C@@H]1O[C@H](CO)[C@@H](O)[C@@H]1O,1 (inactive)

# Tested on: Neuropilin-2 / VEGF-C interaction (human)
# Experiment: inhibitors of NRP2–VEGF-C binding, biochemical, microplate binding format, z-score (AID 743281; call rule not given here)
# Conditions: microplate NRP2/VEGF-C binding assay; hits give low values
row,SMILES,z-score
1,COc1ccc(/C=C/C(=O)Nc2ccccc2C(=O)O)cc1OC,0.915 (inactive)
2,O=[N+]([O-])c1cccc2cn[nH]c12,-0.0317 (inactive)
3,CS(=O)(=O)c1ccc(C2=C(c3ccccc3)C(=O)OC2)cc1,-0.0129 (inactive)
4,Cc1occc(=O)c1O,-0.38 (inactive)
5,COc1ccc(-c2cc(=O)c3c(OC)c(OC)c(OC)c(OC)c3o2)cc1OC,0.248 (inactive)
6,CCc1ccc(CCOc2ccc(CC3SC(=O)NC3=O)cc2)nc1 (stereo not given),0.637 (inactive)
7,CC(C(=O)O)c1ccc(-c2ccccc2)c(F)c1 (stereo not given),-0.82 (inactive)
8,CC[C@H]1OC(=O)[C@H](C)[C@@H](O[C@H]2C[C@@](C)(OC)[C@@H](O)[C@H](C)O2)[C@H](C)[C@@H](O[C@@H]2O[C@H](C)C[C@H](N(C)C)[C@H]2O)[C@](C)(OC)C[C@@H](C)C(=O)[C@H](C)[C@@H](O)[C@]1(C)O,-0.251 (inactive)
9,C[C@H]1COc2c(N3CCN(C)CC3)c(F)cc3c(=O)c(C(=O)O)cn1c23,-0.188 (inactive)
10,Cc1cccc(C)c1NC(=O)C1CCCCN1C (stereo not given),-0.136 (inactive)
11,CCCCC(=O)N(Cc1ccc(-c2ccccc2-c2nn[nH]n2)cc1)[C@H](C(=O)O)C(C)C,-0.0697 (inactive)

# Molecular target: 6-phosphogluconate dehydrogenase, decarboxylating (Homo sapiens) (UniProt P52209)
# Experiment: 6PGD enzyme inhibitors, primary screen, biochemical, human, recombinant enzyme, NADPH absorbance (AID 1159550)
# Conditions: recombinant 6PGD, NADPH absorbance 341 nm; at 10 µM; hits give high values
# 6-phosphogluconate dehydrogenase, decarboxylating (Homo sapiens), sequence (P52209 whole entry, looked up): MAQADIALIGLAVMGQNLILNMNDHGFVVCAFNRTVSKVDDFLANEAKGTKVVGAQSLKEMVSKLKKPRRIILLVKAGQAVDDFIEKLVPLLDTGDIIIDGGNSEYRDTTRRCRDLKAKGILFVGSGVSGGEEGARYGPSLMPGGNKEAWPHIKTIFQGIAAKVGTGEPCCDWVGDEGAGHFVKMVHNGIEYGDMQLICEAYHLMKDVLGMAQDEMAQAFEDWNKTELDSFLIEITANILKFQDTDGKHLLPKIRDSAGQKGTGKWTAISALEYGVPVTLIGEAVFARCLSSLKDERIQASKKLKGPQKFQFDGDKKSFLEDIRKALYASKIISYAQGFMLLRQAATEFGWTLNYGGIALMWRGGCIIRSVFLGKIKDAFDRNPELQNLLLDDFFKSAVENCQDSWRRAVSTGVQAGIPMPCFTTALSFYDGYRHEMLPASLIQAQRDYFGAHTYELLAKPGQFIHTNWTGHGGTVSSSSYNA
row,SMILES,inhibition
1,CNCCC(Oc1ccc(C(F)(F)F)cc1)c1ccccc1 (stereo not given),19% (inactive)
2,CS(=O)(=O)CCCCN=C=S,1.33% (inactive)
3,CC(=O)O[C@H]1CC[C@]2(C)[C@H]3CC=C4[C@@H]5CC(C)(C)CC[C@]5(C(=O)O)CC[C@@]4(C)[C@]3(C)CC[C@H]2C1(C)C,-0.817% (inactive)
4,COc1ccc(/C=C/C(=O)Nc2ccccc2C(=O)O)cc1OC,5.84% (inactive)
5,NC(=O)c1cc[n+](CC2=C(C(=O)O)N3C(=O)[C@H](NC(=O)C(c4ccccc4)S(=O)(=O)[O-])[C@@H]3SC2)cc1 (stereo not given in full),-12% (inactive)
6,C=C(C)/C=C1/C=CC(=O)C(C)=C1,-4.6% (inactive)
7,COC(=O)[C@H](c1ccccc1Cl)N1CCc2sccc2C1,3.19% (inactive)
8,CC(C)NCC(O)COc1cccc2ccccc12 (stereo not given),13.6% (inactive)
9,Oc1ccc2c(c1)OC[C@H]1c3cc4c(cc3O[C@@H]21)OCO4,-3% (inactive)
10,O[n+]1ccccc1[S-].O[n+]1ccccc1[S-].[Zn],12.7% (inactive)
11,O=[N+]([O-])c1cccc2cn[nH]c12,-14.4% (inactive)
12,C[C@]12CC[C@@H](O)C[C@H]1CC[C@@H]1[C@@H]2C(=O)C[C@@]2(C)[C@H]1CC[C@]2(O)C(=O)CO,-17% (inactive)
13,COc1cc2c(cc1OC)[C@H]1Cc3ccc(OC)c(OC)c3CN1CC2,6.86% (inactive)
14,CS(=O)(=O)c1ccc(C2=C(c3ccccc3)C(=O)OC2)cc1,-26.3% (inactive)
15,CC1(C)Oc2ccc3ccc(=O)oc3c2C[C@H]1O,1.49% (inactive)
16,Cc1occc(=O)c1O,8.86% (inactive)
17,CN(C)c1nc(N(C)C)nc(N(C)C)n1,11.2% (inactive)
18,COc1ccc(-c2cc(=O)c3c(OC)c(OC)c(OC)c(OC)c3o2)cc1OC,2.3% (inactive)
19,C[N+]1(C)CCCC(OC(=O)C(O)(c2ccccc2)c2ccccc2)C1 (stereo not given),-19.7% (inactive)
20,CC(C)[C@H](NC(=O)[C@H](Cc1ccc(O)cc1)NC(=O)[C@@H](NC(=O)C(F)(F)F)C(C)C)C(=O)O (Tfa-Val-Tyr-Val-OH),-6.07% (inactive)

row,SMILES,inhibition
1,CC1=C(/C=C/C(C)=C/C=C/C(C)=C\C(=O)O)C(C)(C)CCC1,16.8% (inactive)
2,O=c1c(O)cc([C@H]2Oc3cc(O)cc(O)c3C[C@H]2O)cc2c([C@H]3Oc4cc(O)cc(O)c4C[C@H]3O)cc(O)c(O)c12,31.2% (active)
3,CCc1ccc(CCOc2ccc(CC3SC(=O)NC3=O)cc2)nc1 (stereo not given),6.81% (inactive)
4,COc1ccc(C[C@H](N)C(=O)N[C@H]2[C@@H](O)[C@H](n3cnc4c(N(C)C)ncnc43)O[C@@H]2CO)cc1,-10.2% (inactive)
5,CC=C(C)C(=O)OC1C(OC(C)=O)[C@]2(CO)C(O)C[C@]3(C)C(=CCC4[C@@]5(C)CCC(OC6OC(C(=O)O)C(OC7OC(CO)C(O)C(O)C7O)C(O)C6OC6OC(CO)C(O)C(O)C6O)[C@](C)(CO)C5CC[C@]43C)C2CC1(C)C (stereo not given in full),10.9% (inactive)
6,CC(C(=O)O)c1ccc(-c2ccccc2)c(F)c1 (stereo not given),19% (inactive)
7,Cn1nnnc1SCC1=C(C(=O)O)N2C(=O)[C@@H](NC(=O)[C@@H](O)c3ccccc3)[C@H]2SC1,0.99% (inactive)
8,COC(=O)[C@]1(C)CC[C@]2(C)CC[C@]3(C)C4=CCc5c(cc(OC(C)=O)c(OC(C)=O)c5C)[C@]4(C)CC[C@@]3(C)[C@@H]2C1,10.1% (inactive)
9,CC(=O)OC1CCC2(C)C(CCC3(C)C2CC=C2C4CC(C)(C)CCC4(C)CCC23C)C1(C)C (stereo not given),3.75% (inactive)
10,CC[C@H]1OC(=O)[C@H](C)[C@@H](O[C@H]2C[C@@](C)(OC)[C@@H](O)[C@H](C)O2)[C@H](C)[C@@H](O[C@@H]2O[C@H](C)C[C@H](N(C)C)[C@H]2O)[C@](C)(OC)C[C@@H](C)C(=O)[C@H](C)[C@@H](O)[C@]1(C)O,2.59% (inactive)
11,C[C@H]1COc2c(N3CCN(C)CC3)c(F)cc3c(=O)c(C(=O)O)cn1c23,0.836% (inactive)
12,NC[C@@H]1OC(O[C@@H]2[C@@H](O)[C@H](O[C@H]3[C@@H](O)[C@H](N)C[C@H](N)[C@H]3O[C@H]3O[C@H](CN)[C@H](O)[C@H](O)[C@H]3N)O[C@@H]2CO)[C@H](N)[C@@H](O)[C@H]1O (stereo not given in full),-6.73% (inactive)
13,CC(C)NCC(O)COc1ccc(CC(N)=O)cc1 (stereo not given),-17.1% (inactive)
14,CCCCC(CC)COC(=O)COc1cc(Cl)c(Cl)cc1Cl (stereo not given),4.06% (inactive)
15,CC(=O)OC1CCC2(C)C(CC(OC(C)=O)C3(C)C2CCC2(C)C(c4ccoc4)OC(=O)C4OC423)C1(C)C (stereo not given),-7.87% (inactive)
16,O=c1ccc2ccc(O)c(O)c2o1,2.02% (inactive)
17,Cc1cccc(C)c1NC(=O)C1CCCCN1C (stereo not given),10.7% (inactive)
18,CCCCC(=O)N(Cc1ccc(-c2ccccc2-c2nn[nH]n2)cc1)[C@H](C(=O)O)C(C)C,-2.51% (inactive)
19,NCCCC[C@H](N)C(=O)N[C@@H](Cc1ccccc1)C(=O)N[C@@H](Cc1ccc(O)cc1)C(=O)O (H-Lys-Phe-Tyr-OH),6.75% (inactive)
20,Nc1ncnc2c1ncn2[C@@H]1O[C@H](CO)[C@@H](O)[C@@H]1O,-15.7% (inactive)

# Reference: PubChem BioAssay
